Screening results (PubChem)
RGS7-Gao – regulators of human RGS7-Galphao interaction; 220,000 tested, 0.35% active; P09471; Multiplexed bead flow cytometry, RGS7-Galphao binding; actives lie on both sides; binding response (% of control), % at 10 µM; in the data active = binding response below about 49% or above about 150%; inconclusive = no clear call, values can overlap the other calls; inactive = in between;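 note: fluorescent Galphao held in activated GDP-AlF4 state binding bead-coupled RGS7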
Target sequence (P09471 whole entry, looked up): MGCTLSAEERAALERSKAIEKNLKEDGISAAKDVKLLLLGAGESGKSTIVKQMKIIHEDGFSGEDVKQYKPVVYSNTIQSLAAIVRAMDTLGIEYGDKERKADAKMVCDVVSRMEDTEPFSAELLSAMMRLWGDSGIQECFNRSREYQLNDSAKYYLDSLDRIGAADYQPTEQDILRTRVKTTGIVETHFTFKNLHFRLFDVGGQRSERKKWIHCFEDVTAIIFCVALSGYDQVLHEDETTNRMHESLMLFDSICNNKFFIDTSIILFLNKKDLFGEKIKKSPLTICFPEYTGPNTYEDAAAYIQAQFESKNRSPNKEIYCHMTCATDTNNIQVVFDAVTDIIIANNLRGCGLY
RGS4-Gao reg – human RGS4-Galphao interaction regulation. 220,000 tested, 0.33% active. P09471. binding response (% of control), % at 10 µM. Multiplexed bead flow cytometry, RGS4-Galphao binding; actives lie on both sides. AID 1415; in the data active = binding response below about 49% or above about 150%; inactive = in between;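 note: fluorescent Galphao activated with aluminum fluoride binding bead-coupled RGS4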
GSH fluor – compound fluoresces at 488/530 nm on GSH beads; GSH beads flow cytometry, compound fluorescence 488/530 nm; hits give high values; fluorescence (KMESF) at 10 µM; 190,000 tested, 0.25% active; AID 1776; in the data active = fluorescence above about 89;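 note: glutathione beads carrying GST-tagged Bcl family fusion proteins plus one bare bead set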
Avidin bead fluor – avidin bead compound fluorescence profile; Avidin beads, compound fluorescence 488/530 nm, flow cytometry; hits give high values; fluorescence (KMESF) at 10 µM; 220,000 tested, 0.38% active; in the data active = fluorescence above about 47
RGS8-Gao – human RGS8-Galphao interaction regulation; P09471; 220,000 tested, 0.34% active; response (percent of control binding), % at 10 µM; multiplexed bead flow cytometry, RGS8-Galphao binding; actives lie on both sides; in the data active = response below about 60% or above about 140%; inactive = in between;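 note: Galphao activated as the GDP aluminium fluoride complex binding bead-coupled RGS8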
RGS16-Gao HTS – regulators of human RGS16-Galphao interaction | 220,000 tested, 0.38% active | binding response (% of control), % at 10 µM | AID 1441 | bead-based flow cytometry RGS16-Galphao binding, fluorescence; actives lie on both sides | O15492+P09471;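 note: Galphao activated by GDP with aluminum fluoride before binding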
RGS-Gao – RGS4-Galphao interaction regulator (human). shares compounds with RGS16-Gao HTS. multiplexed bead flow cytometry, RGS–Galpha-o binding. RGS4–Galpha-o binding response, % at 10 µM. 1,600 tested, 99% active;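 note: fluorescently labeled Galpha-o bound to GDP with aluminium fluoride binding biotinylated RGS beads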
Avidin counter – interferes with biotinylated probe binding to avidin beads. shares compounds with RGS16-Gao HTS. inhibition, % at 10 µM. AID 1783. 1,700 tested, under 10 active. streptavidin beads, fluorescein-biotin binding, flow cytometry;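 active = inhibition above 50%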;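 note: median green fluorescence of gated singlet beads compared with DMSO control wells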
RGS8-Gao confirm – RGS8-Galphao interaction regulation, single point confirmation | 1,700 tested, 3% active | binding response (% of control), % at 10 µM | shares compounds with RGS16-Gao HTS | bead-based flow cytometry RGS8-Galphao binding, fluorescence; actives lie on both sides; in the data active = binding response below about 72% or above about 130%; inactive = in between;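 note: Galphao activated as GDP AlF4 complex before binding bead RGS8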
RGS7-Gao confirm – RGS7-Galphao interaction regulation, single point confirmation; 1,700 tested, 7.8% active; response (percent of control binding), % at 10 µM; AID 1837; shares compounds with RGS16-Gao HTS; bead-based flow cytometry RGS7-Galphao binding; actives lie on both sides; in the data active = response below about 75% or above about 130%; inactive = in between;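 note: fluorescent Galphao activated with GDP and aluminum fluoride binding bead-coupled RGS7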
RGS16-Gao conf – RGS16-Galphao interaction regulation, single point confirmation. shares compounds with RGS16-Gao HTS. bead-based flow cytometry, RGS16-Galphao binding; actives lie on both sides. 1,700 tested, 4% active. response (% of control binding), % at 10 µM; in the data active = response below about 74% or above about 130%; inactive = in between;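 note: Galphao activated as the GDP aluminium fluoride complex binding bead-coupled RGS16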
RGS4-Gao single – confirmation of regulators of human RGS4-Galphao interaction; shares compounds with RGS16-Gao HTS; RGS4-Galphao binding, multiplexed bead flow cytometry; actives lie on both sides; binding response (% of control), % at 10 µM; 1,700 tested, 4% active; AID 1840; in the data active = binding response below about 74% or above about 130%; inactive = in between
RGS19-Gao conf – RGS19-Galphao interaction regulation, single point confirmation | AID 1841 | bead-based flow cytometry RGS19-Galphao binding; actives lie on both sides | response (percent of control binding), % at 10 µM | shares compounds with RGS16-Gao HTS | 1,700 tested, 5% active; in the data active = response below about 50% or above about 160%; inactive = in between
Target sequence (P09471 whole entry, looked up): as above
Target sequence (P49795 whole entry, looked up): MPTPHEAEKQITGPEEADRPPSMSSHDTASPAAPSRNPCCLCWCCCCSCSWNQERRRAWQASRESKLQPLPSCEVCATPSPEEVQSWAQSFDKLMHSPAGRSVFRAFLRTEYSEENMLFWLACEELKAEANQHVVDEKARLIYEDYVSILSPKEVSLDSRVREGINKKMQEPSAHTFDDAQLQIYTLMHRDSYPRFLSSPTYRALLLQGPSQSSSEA
Of the large screens only hits and unclear results are named; the others gave an inactive call (follow-up assays come after a bar, where shown); [ ] = remark or other dose. Sampled rows, rich in hits. Any-hit rate of the full collection: about 1.2%. Unless noted, the rule behind the calls is not given here.

COc1ccc(NC(=O)Cn2nnc(-c3ccccc3NC(=O)c3ccco3)n2)cc1	none
O=C(COC(=O)c1ccc2[nH]c3c(c2c1)CCCC3)Nc1ccc(Cl)cc1Cl	RGS16-Gao HTS 182[activator] | RGS-Gao 107 | Avidin counter inactive | RGS8-Gao confirm inactive | RGS7-Gao confirm inactive | RGS16-Gao conf inactive | RGS4-Gao single inactive | RGS19-Gao conf inactive
OCCC1CN(Cc2ccc(Oc3ncccn3)cc2)CCN1C1CCCCC1 (stereo unspecified)	RGS7-Gao inconclusive, Avidin bead fluor 159, RGS8-Gao 47.8 (no result: GSH fluor) | RGS-Gao 147.1 | Avidin counter inactive | RGS8-Gao confirm inactive | RGS7-Gao confirm inactive | RGS16-Gao conf inactive | RGS4-Gao single inactive | RGS19-Gao conf inactive
CCN(C(=O)c1ccc(NC(C)=O)cc1)c1ccccc1	RGS16-Gao HTS -20 | RGS-Gao 78 | Avidin counter inactive | RGS8-Gao confirm inactive | RGS7-Gao confirm inactive | RGS16-Gao conf inactive | RGS4-Gao single inactive | RGS19-Gao conf inactive
COc1ccccc1NC(=O)NCCC1=CCCCC1	none
Cc1nn(-c2ccccc2)c(C)c1/C=N/NC(=O)CSc1nnc(SCc2ccc(Cl)cc2)s1	RGS7-Gao 156.9[activator], Avidin bead fluor 68 | RGS-Gao 108.1 | Avidin counter inactive | RGS8-Gao confirm inactive | RGS7-Gao confirm inactive | RGS16-Gao conf inactive | RGS4-Gao single inactive | RGS19-Gao conf inactive
Cn1c(C(=O)NCc2ccccc2)cc2oc3ccccc3c21	none (no result: RGS16-Gao HTS) | Avidin counter inactive | RGS8-Gao confirm inactive | RGS7-Gao confirm inactive | RGS16-Gao conf inactive | RGS4-Gao single inactive | RGS19-Gao conf inactive
CCN(CC)S(=O)(=O)c1cccc(-c2nnc(SCCOc3ccccc3C)o2)c1	RGS7-Gao 152.5[activator], RGS4-Gao reg 177.4[activator], RGS16-Gao HTS 210.7[activator] (no result: Avidin bead fluor, RGS8-Gao) | Avidin counter inactive | RGS8-Gao confirm inactive | RGS7-Gao confirm inactive | RGS16-Gao conf inactive | RGS4-Gao single inactive | RGS19-Gao conf inactive
Cc1cccc2sc(NC(=O)[C@@H]3CCCN3C(=O)c3cccs3)nc12	RGS16-Gao HTS 211[activator] | RGS-Gao 101 | Avidin counter inactive | RGS8-Gao confirm inactive | RGS7-Gao confirm inactive | RGS16-Gao conf inactive | RGS4-Gao single inactive | RGS19-Gao conf inactive
COc1ccc(NC(=O)CSc2ncnc3c2cnn3CCc2ccccc2)cc1	RGS7-Gao 0.3, RGS4-Gao reg -20, RGS8-Gao 19, RGS16-Gao HTS -12 | Avidin counter inactive | RGS8-Gao confirm inactive | RGS7-Gao confirm inactive | RGS16-Gao conf inactive | RGS4-Gao single inactive | RGS19-Gao conf inactive
CCc1cc2c(=O)[nH]c(COC)nc2s1	none
Cc1ccc(S(=O)(=O)N2CCN(S(=O)(=O)c3ccc4c(c3)OCCO4)CC2)cc1	RGS8-Gao 58.1 | RGS-Gao 54.7 | Avidin counter inactive | RGS8-Gao confirm inactive | RGS7-Gao confirm inactive | RGS16-Gao conf inactive | RGS4-Gao single inactive | RGS19-Gao conf inactive
COC(=O)C1=C(C)OC(N)=C(C#N)C1c1ccsc1 (stereo unspecified)	GSH fluor 89
Cc1ccc(C(C(=O)NC2CCCC2)N(C(=O)Cc2cccs2)c2cccc(C)c2C)o1 (stereo unspecified)	none
O=C(OCc1nnc(-c2ccccc2)o1)c1cccnc1Cl	none
CCN(CC)S(=O)(=O)c1ccc(Cl)c(C(=O)Oc2cccc(-c3cnc4ccccc4n3)c2)c1	none
O=C(Nc1cccc(Cl)c1Cl)c1cc(S(=O)(=O)NCCc2ccccc2)ccc1F	none
CC(C)(C)c1ccc(C(=O)NN2C(=O)CSC2=S)cc1	RGS7-Gao inconclusive (no result: GSH fluor)
COC(=O)c1ccc(NC(=O)CNCc2ccncc2)cc1	none
COc1ccccc1NC(=O)Nc1ccnn1C1CCCCC1	GSH fluor 266
CCOC(=O)CNNC(=O)Nc1ccc(Cl)c(Cl)c1	RGS8-Gao 152.5[activator], RGS16-Gao HTS 326.4[activator] | RGS-Gao 123.2 | Avidin counter inactive | RGS8-Gao confirm inactive | RGS7-Gao confirm inactive | RGS16-Gao conf inactive | RGS4-Gao single inactive | RGS19-Gao conf inactive
O=C(NC1=NCCS1)c1ccccc1OCc1ccc(F)cc1	none
CCn1c(SCc2cccc(C(F)(F)F)c2)nnc1-c1ccco1	RGS7-Gao 42, RGS4-Gao reg 46, RGS8-Gao 48 | Avidin counter inactive | RGS8-Gao confirm inactive | RGS7-Gao confirm inactive | RGS16-Gao conf inactive | RGS4-Gao single inactive | RGS19-Gao conf inactive
O=C(NCc1ccccn1)c1nc(-c2ccc(C(F)(F)F)cc2)no1	none
CN1CCN(C2=C(Cl)C(=O)C(c3cnc(N4CCCCC4)s3)=C(Cl)C2=O)CC1	RGS16-Gao HTS 14 | RGS-Gao 70 | Avidin counter inactive | RGS8-Gao confirm 27 | RGS7-Gao confirm 18 | RGS16-Gao conf -8.3 | RGS4-Gao single 63 | RGS19-Gao conf -8.1
COc1ccc(C=O)cc1COc1ccccc1F	none
COc1ccc(C(=S)N2CCOCC2)cc1OC(=O)c1cc([N+](=O)[O-])c(C)c([N+](=O)[O-])c1	none
CCC(C(=O)N1CCN(c2ccccn2)CC1)n1nc(C)n2c(cc3occc32)c1=O (stereo unspecified)	none
